Data published in PubChem BioAssay.
Calls of active or inactive are those of the source. Unless noted, how the calls were made is not given here.

Key:
[1] = compound effects on lung adenocarcinoma cell viability – A549, calcein-AM fluorescence, 48 h, basal, profiling panel (AID 1162); settings: higher = more signal; further: test concentration not given here
[2] = compound effects on differentiated 3T3-L1 adipocyte viability – cell-based, 3T3-L1 adipocytes, calcein-AM fluorescence, 48 h, basal, profiling panel (AID 1163); settings: 3T3-L1 adipocytes viability, higher = more signal; further: test concentration not given here
[3] = compound effects on hepatocellular carcinoma cell viability – HepG2, calcein-AM fluorescence, 48 h, basal, profiling panel (AID 1164); settings: higher = more signal; further: test concentration not given here
[4] = compound effects on multiple myeloma cell viability – MM1S, calcein-AM fluorescence, 48 h, basal, profiling panel (AID 1165); settings: higher = more signal;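 further: viability of MM1S multiple myeloma cells under basal unstimulated conditions; test concentration not given here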
[5] = calcein-AM signal in unstimulated myeloma cells – cell-based, calcein-AM fluorescence, 48 h, PK04 Diversity Set, profiling panel (AID 1166); settings: RPMI8226 myeloma viability, higher = more signal;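 further: cells grown under basal conditions without added stimulus; test concentration not given here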
[6] = JC-1 mitochondrial signal, unstimulated HepG2 cells – cell-based, JC-1 fluorescence, 24 h, 100 nL compound, profiling panel (AID 1167); settings: HepG2 mitochondrial potential, higher = more signal; further: test concentration not given here
[7] = JC-1 mitochondrial signal, unstimulated adipocytes – cell-based, JC-1 fluorescence, 3T3-L1 adipocytes, 24 h, 100 nL compound, profiling panel (AID 1168); settings: JC-1 mitochondrial fluorescence, higher = more signal, called active from +8 up or from −8 down; further: test concentration not given here
[8] = JC-1 mitochondrial signal, unstimulated myeloma cells – cell-based, JC-1 fluorescence, RPMI8226, 24 h, 100 nL compound, profiling panel (AID 1169); settings: JC-1 mitochondrial potential fluorescence, higher = more signal; further: test concentration not given here
[9] = JC-1 mitochondrial signal, unstimulated MM1S myeloma – cell-based, JC-1 fluorescence, 24 h, 100 nL compound, profiling panel (AID 1170); settings: MM1S mitochondrial potential, higher = more signal; further: test concentration not given here
[10] = resazurin metabolic signal in A549 cells – cell-based, resazurin fluorescence, 24 h, PK04 Diversity Set, profiling panel (AID 1171); settings: A549 viability, higher = more signal, called active from +8 up or from −8 down; further: test concentration not given here
[11] = resazurin metabolic signal in HepG2 cells – cell-based, resazurin fluorescence, 24 h, PK04 Diversity Set, profiling panel (AID 1172); settings: HepG2 viability, higher = more signal; further: test concentration not given here
[12] = budding yeast growth changes without added modifier – OD600, strain BY4716, 24 h, basal condition, primary screen (AID 1173); settings: S. cerevisiae BY4716 growth, OD600, 24 h; higher = more signal, called active from +8 up or from −8 down
[13] = viability profiling in MM1S myeloma cells – cell-based, resazurin fluorescence, basal, 24 h, PK04 Diversity Set, profiling panel (AID 1174); settings: higher = more signal, called active from +8 up or from −8 down; further: test concentration not given here
[14] = target: Dihydroorotate dehydrogenase (quinone), mitochondrial (Plasmodium falciparum (isolate 3D7)) (UniProt Q08210); assay: inhibition of P. falciparum DHODH – biochemical, C-terminal His tag, absorbance 600 nm, primary screen (AID 1175); settings: PfDHODH enzyme, DCIP absorbance 600 nm; higher = more signal, called active from +8 up or from −8 down;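 further: recombinant parasite enzyme with a five histidine tag at its C terminus; test concentration not given here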
[15] = inhibition of PAO1 biofilm formation – strain PAO1, LB-PBS medium, absorbance 600 nm, primary screen (AID 1176); further: test concentration not given here; settings: P. aeruginosa PAO1 growth/biofilm, A600, 12 h; higher = more signal
[16] = growth modulation of vineyard yeast isolate – strain RM11-1a, OD600, basal, 24 h, primary screen (AID 1177);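 further: cultures grown under basal conditions with no added stressor; test concentration not given here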; settings: S. cerevisiae RM11-1a growth, OD600, 24 h; higher = more signal, called active from +8 up or from −8 down
[17] = growth of efflux-deficient E. coli DRC39 – strain DRC39, OD650, 24 h, E. coli filamentation inducers, primary screen (AID 1178);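 further: growth measured as culture turbidity by optical density at 650 nm; test concentration not given here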; settings: E. coli DRC39 acrAB, higher = more signal, called active from +8 up or from −8 down
[18] = growth of efflux-deficient E. coli DRC39 – strain DRC39, OD650, 48 h, E. coli filamentation inducers, primary screen (AID 1179);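 further: screen aims at cell division blockers that make cells filament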; settings: E. coli DRC39 delta-acrAB growth, higher = more signal, called active from +8 up or from −8 down
[19] = viability profiling in RPMI8226 myeloma cells – cell-based, resazurin fluorescence, basal, 24 h, PK04 Diversity Set, profiling panel (AID 1180); settings: higher = more signal;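 further: RPMI8826 multiple myeloma cell line at 5000 cells per well; test concentration not given here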
[20] = target: E3 ubiquitin-protein ligase XIAP (Homo sapiens) (UniProt P98170); assay: small molecules binding XIAP protein – biophysical, small-molecule microarray, fluorescence 635 nm, primary screen (AID 1181); settings: higher = more signal;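 further: score merges 667 nm emission and signal to noise over triplicate slides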
Sequence of E3 ubiquitin-protein ligase XIAP (Homo sapiens) (P98170 whole entry, looked up): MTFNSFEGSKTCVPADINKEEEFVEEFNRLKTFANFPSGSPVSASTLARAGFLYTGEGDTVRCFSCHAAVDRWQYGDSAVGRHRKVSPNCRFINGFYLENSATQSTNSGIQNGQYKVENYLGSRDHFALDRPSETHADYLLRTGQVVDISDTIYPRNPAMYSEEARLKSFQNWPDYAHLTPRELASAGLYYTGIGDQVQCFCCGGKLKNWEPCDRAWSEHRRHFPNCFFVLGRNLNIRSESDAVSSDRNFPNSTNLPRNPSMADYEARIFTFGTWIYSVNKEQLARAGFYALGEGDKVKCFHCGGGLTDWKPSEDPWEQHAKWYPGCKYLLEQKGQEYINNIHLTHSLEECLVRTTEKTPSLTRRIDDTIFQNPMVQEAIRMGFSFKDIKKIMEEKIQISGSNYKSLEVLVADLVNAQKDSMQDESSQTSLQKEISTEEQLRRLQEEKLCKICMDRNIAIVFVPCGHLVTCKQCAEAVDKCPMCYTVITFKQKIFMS

Sequence of Dihydroorotate dehydrogenase (quinone), mitochondrial (Plasmodium falciparum (isolate 3D7)) (Q08210 whole entry, looked up): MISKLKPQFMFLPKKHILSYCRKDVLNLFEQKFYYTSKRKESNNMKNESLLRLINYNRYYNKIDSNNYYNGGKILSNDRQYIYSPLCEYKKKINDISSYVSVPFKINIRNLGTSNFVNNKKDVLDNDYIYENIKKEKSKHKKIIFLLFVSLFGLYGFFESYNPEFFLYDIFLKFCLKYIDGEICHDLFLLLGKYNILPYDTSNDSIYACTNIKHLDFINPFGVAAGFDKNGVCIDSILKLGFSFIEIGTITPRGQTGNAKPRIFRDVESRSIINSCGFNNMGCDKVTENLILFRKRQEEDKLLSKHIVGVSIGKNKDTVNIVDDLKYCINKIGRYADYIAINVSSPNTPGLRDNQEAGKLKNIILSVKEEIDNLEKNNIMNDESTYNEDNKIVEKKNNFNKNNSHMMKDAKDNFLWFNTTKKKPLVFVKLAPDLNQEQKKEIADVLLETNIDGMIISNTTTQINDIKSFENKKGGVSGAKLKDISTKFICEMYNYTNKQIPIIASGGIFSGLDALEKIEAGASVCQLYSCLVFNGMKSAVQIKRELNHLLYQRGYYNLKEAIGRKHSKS

Compound	z-score [1]	z-score [2]	z-score [3]	z-score [4]	z-score [5]	z-score [6]	z-score [7]	z-score [8]	z-score [9]	z-score [10]	z-score [11]	z-score [12]	z-score [13]	composite z-score [14]	z-score [15]	z-score [16]	z-score [17]	z-score [18]	z-score [19]	composite z-score [20]
Cc1cc(C)c(-c2cc([C@H](C)ON=C[C@@H](C)[C@H](OCc3ccccc3)C(C)C)on2)c(C)c1	0.66	-0.0328	0.163	0.682	-0.234	3.57	-0.508 (inactive)	-0.149	-0.143	-0.0597 (inactive)	-0.811	0.462 (inactive)	-0.258 (inactive)	-0.382 (inactive)	-0.23 (inactive)	0.255 (inactive)	0.262 (inactive)	0.336 (inactive)	-0.522	0.02
O=C1C2=CC[C@H]3C(=O)N(C4CCCCC4)C(=O)[C@H]3[C@H]2[C@H](O)[C@@H]2O[C@H]12	-3.85	1.13	-4.38	-3.05	-3.91	0.771	2.71 (inactive)	-1.02	-2.83	-2.67 (inactive)	-3.76	-5.74 (inactive)	-7.88 (inactive)	-3.96 (inactive)	-0.2 (inactive)	-1.83 (inactive)	0.0488 (inactive)	-1.02 (inactive)	-4.05	0.0694
CCOC(=O)CCN1C(=O)[C@H]2[C@H]3[C@H](O)[C@H](O)CC(=NOCC(C)C)[C@@H]3CC[C@H]2C1=O	-0.0819	0.472	-0.194	0.268	-0.706	-1.05	-0.717 (inactive)	0.562	0.104	-0.237 (inactive)	-0.452	-0.824 (inactive)	-0.665 (inactive)	-0.449 (inactive)	0.377 (inactive)	-0.992 (inactive)	-0.268 (inactive)	-0.321 (inactive)	-0.889	0.0819
C[C@H]1C=CCC(=O)OC[C@H](C)C(=O)N2CCC[C@H]2C(=O)OC1	-0.531	-1.21	-0.51	0.391	0.0245	0.291	-0.696 (inactive)	-0.148	-0.828	0.283 (inactive)	0.976	-0.18 (inactive)	-0.0106 (inactive)	-0.441 (inactive)	-0.455 (inactive)	0.73 (inactive)	0.0678 (inactive)	0.205 (inactive)	0.818	-0.102
CO[C@H]1COC(=O)CCC[C@H](C)[C@H](OC)COC(=O)CC=C[C@@H]1C	1.11	-0.14	0.481	-0.469	-0.351	-0.101	-1.7 (inactive)	0.226	-0.982	0.285 (inactive)	0.631	-2.21 (inactive)	0.364 (inactive)	-1.04 (inactive)	-0.692 (inactive)	-1.93 (inactive)	0.115 (inactive)	0.757 (inactive)	0.541	0.0593
C[C@H]1CC[C@H]2C(=O)OC(COc3ccc(C(C)(C)C)cc3)CN2[C@@H]1c1ccc(Br)cc1 (stereo not given in full)	2.19	0.193	0.349	0.793	0.253	0.745	-0.414 (inactive)	0.566	0.855	0.479 (inactive)	0.272	-4.88 (inactive)	0.283 (inactive)	-0.673 (inactive)	1.18 (inactive)	-0.249 (inactive)	1.22 (inactive)	0.662 (inactive)	-0.317	-0.173
O=C1C[C@@H](O)[C@@H](O)[C@@H]2[C@@H]3C(=O)N(c4ccc(F)cc4F)C(=O)[C@@H]3CC[C@H]12	-0.529	1.42	0.0181	-0.141	-0.0202	-0.541	-0.922 (inactive)	0.0715	0.448	-0.715 (inactive)	-0.635	0.021 (inactive)	-0.175 (inactive)	-0.0528 (inactive)	0.471 (inactive)	-0.304 (inactive)	-0.297 (inactive)	-1.31 (inactive)	-0.413	-0.214
CO[C@@H]1COC(=O)[C@H](COCc2ccccc2)NC(=O)CC=C[C@@H](C)[C@H](OC)COC(=O)[C@@H](C)NC(=O)CC=C[C@H]1C	0.759	0.0006	0.56	0.208	-1.54	0.648	-0.828 (inactive)	0.402	-0.343	0.846 (inactive)	0.532	-1.01 (inactive)	-2.05 (inactive)	0.262 (inactive)	-0.908 (inactive)	0.496 (inactive)	1.4 (inactive)	0.287 (inactive)	-0.795	-0.0939
O=C1C[C@@H](O)[C@@H](O)[C@@H]2[C@@H]3C(=O)N(C4CCCCC4)C(=O)[C@@H]3CC[C@@H]12	0.112	0.0679	0.236	-0.0357	0.313	0.0325	-0.907 (inactive)	0.0121	-0.377	-0.732 (inactive)	-0.432	0.133 (inactive)	-0.262 (inactive)	-0.506 (inactive)	-1.13 (inactive)	0.356 (inactive)	-0.574 (inactive)	-0.354 (inactive)	-0.27	0.333
